The list is not random: actives were taken first. Their share in the collection is about 4%.
Gli-Sufu block – antagonists of Gli-Sufu signaling. inhibition, % at 5 µM. 340,000 compounds, 0.74% hits. Sufu-KO-LIGHT fibroblasts, Gli luciferase reporter luminescence;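 active = inhibition above about 55%, limit read from the data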;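 note: 0% = DMSO-treated cells and 100% = wells with medium but no cells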
Jurkat NFkB inh – inhibitors of the PMA/ionomycin-induced NF-kB reporter in Jurkat cells; inhibition, % at 4 µM; 330,000 compounds, 0.53% hits; PMA/ionomycin-induced NF-kB luciferase reporter, luminescence; in the data active = inhibition above about 50%
Mdm2-MdmX inh – human Mdm2/MdmX binding inhibition; O15151+Q00987; SaOS-2 split-luciferase Mdm2/MdmX complementation, luminescence; inhibition, % at 8 µM; 330,000 compounds, 3% hits; AID 485346;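 active = inhibition of at least 50% at 8 µM in the primary screen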
Target sequence (O15151 whole entry, looked up): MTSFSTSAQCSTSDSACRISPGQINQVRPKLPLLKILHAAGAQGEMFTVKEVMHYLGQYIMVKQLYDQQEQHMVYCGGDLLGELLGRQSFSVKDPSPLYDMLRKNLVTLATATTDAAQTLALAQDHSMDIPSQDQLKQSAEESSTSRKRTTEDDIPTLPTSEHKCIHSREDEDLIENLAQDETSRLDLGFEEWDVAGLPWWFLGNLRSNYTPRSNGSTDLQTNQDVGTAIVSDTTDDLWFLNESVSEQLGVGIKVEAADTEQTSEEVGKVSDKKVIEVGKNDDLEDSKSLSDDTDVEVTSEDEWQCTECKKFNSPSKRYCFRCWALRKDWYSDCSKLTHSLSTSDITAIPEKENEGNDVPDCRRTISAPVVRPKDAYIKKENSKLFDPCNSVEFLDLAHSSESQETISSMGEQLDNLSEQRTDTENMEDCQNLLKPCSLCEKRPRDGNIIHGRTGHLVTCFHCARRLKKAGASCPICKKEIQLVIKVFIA
Target sequence (Q00987 whole entry, looked up): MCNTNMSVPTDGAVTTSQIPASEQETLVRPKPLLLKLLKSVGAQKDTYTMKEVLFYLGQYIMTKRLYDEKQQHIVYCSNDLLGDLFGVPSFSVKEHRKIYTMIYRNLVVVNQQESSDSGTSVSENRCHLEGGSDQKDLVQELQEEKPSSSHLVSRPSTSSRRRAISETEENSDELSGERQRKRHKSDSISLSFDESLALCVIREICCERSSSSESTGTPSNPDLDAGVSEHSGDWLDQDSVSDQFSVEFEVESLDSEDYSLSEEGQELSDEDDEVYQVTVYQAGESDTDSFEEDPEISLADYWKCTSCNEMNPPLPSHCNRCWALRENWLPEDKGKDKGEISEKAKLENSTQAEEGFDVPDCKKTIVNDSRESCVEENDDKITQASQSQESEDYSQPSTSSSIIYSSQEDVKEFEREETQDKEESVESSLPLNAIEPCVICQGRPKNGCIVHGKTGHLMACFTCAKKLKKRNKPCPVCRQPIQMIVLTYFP
Beta cell apopt – beta cell apoptosis inhibition; INS-1E cytokine-induced death, ATP luminescence, 48 h; percent of positive-control rescue, neutral wells zero; protection from apoptosis, % (no concentration beside the values); 300,000 compounds, 0.8% hits;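 active = Every replicate reaches about 75%, or at least half do and their mean reaches it too, limit read from the data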;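 note: 0% = cytokine-treated negative control wells and 100% = positive control rescue; higher means more ATP so stronger rescue from cytokine killing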
697 NFkB inh – lowers PMA/ionomycin-induced NF-kB signal in 697 B cells | 697 B-cell NF-kB luciferase reporter, 16 h | inhibition, % at 4 µM | AID 435022 | 330,000 compounds, 0.33% hits; in the data active = inhibition above about 35%
Mdm2 MdmX conf – confirmation of human Mdm2/MdmX interaction inhibitors. 10,000 compounds, 55% hits. shares compounds with Mdm2-MdmX inh. inhibition, % at 8 µM. Mdm2-MdmX binding, luminescent assay. AID 489028; in the data active = inhibition above about 40%
Full FLuc ctr – counter-screen for Mdm2/MdmX inhibitors: full-length luciferase. 6,200 compounds, 77% hits. SaOS-2 full-length luciferase counterscreen, luminescence. inhibition, % at 8 µM. shares compounds with Mdm2-MdmX inh;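 active = mean inhibition at 8 µM reaching about 37%, which flags the compound as non-specific, limit read from the data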;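 note: p53-null SaOS-2 cells with luciferase driven by a doxycycline-inducible promoter; compound on cells about two nights before reading with doxycycline added after day one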
* = called active by the depositor; nt = no result shown.

SMILES	Gli-Sufu block	Jurkat NFkB inh	Mdm2-MdmX inh	Beta cell apopt	697 NFkB inh	Mdm2 MdmX conf	Full FLuc ctr
Cc1ccc2c(c1)C1CN(C)CCC1N2Sc1ccccc1[N+](=O)[O-] (centres undefined)	-0.3	10.3	61.1*	-5.2	16.9	40.2*	62.0*
CC(=O)N1CCN(C(=O)CCC(=O)O)CC1	2.6	-7.6	-6.4	-7.7	-6.7	nt	nt
COC(=O)c1ccc(/C=N/Nc2nc(C)c(C)s2)cc1	-57.1	-138.0	-144.1	9.9	-195.5	nt	nt
Cc1ccc(Cl)cc1N1CCN(C(=O)c2noc(C)c2[N+](=O)[O-])CC1	30.2	-0.9	75.1*	nt	20.5	75.7*	59.5*
O=C(/C=C/Nc1ccc(F)cc1)c1cccs1	-89.0	-126.7	-174.0	1.4	-179.6	nt	nt
COc1ccc(-n2c(C)c([N+](=O)[O-])c3ccc(O)c(CN(C)C)c32)cc1	8.5	36.6	78.7*	-10.1	0.4	90.5*	52.5*
O=[N+]([O-])c1ccc(Sc2nc3ccccc3o2)c([N+](=O)[O-])c1	3.9	45.2	98.9*	47.9	-40.1	75.7*	2.6
Cn1nnnc1Sc1ncnc2scc(-c3cc4ccccc4o3)c12	15.2	32.4	100.3*	88.9*	19.5	99.4*	51.2*
CC(=O)c1ccc(NC(=O)[C@@H]2CCCN2C(=O)OC(C)(C)C)cc1	nt	-27.5	-33.2	-3.7	-26.3	nt	nt
CCN1CCCC1CNC(=O)c1cc2c(-c3cccc(OC)c3)nn(C)c2s1 (centres undefined)	23.9	-26.8	32.5	3.5	6.9	nt	nt
Cc1cc(C)nc(N/N=C/c2cc(Br)ccc2O)n1	24.9	26.7	75.3*	88.0*	-18.2	75.6*	26.2
Cc1ccc(C(=O)NCC(=O)OCC(=O)N(CC(C)C)c2c(N)n(Cc3ccccc3)c(=O)[nH]c2=O)cc1	-2.7	-2.4	0.2	0.6	10.6	nt	nt
Cc1ccc(OCc2nnc(SCC(=O)Nc3nccs3)n2-c2ccccc2)cc1C	8.6	-3.7	54.8*	2.9	-1.6	25.0	nt
O=C(CSc1nnc2ccc(-c3ccccc3)nn12)NCC1CCCO1 (centres undefined)	2.4	1.6	-3.1	-6.6	5.6	nt	nt
Cc1cccn2c(=O)c(C=NCCO)c(NCc3ccco3)nc12	3.7	-17.8	-16.7	-3.8	-50.7	nt	nt
CCc1ccc(CC2S/C(=C(\C#N)C(C)=O)NC2=O)cc1 (centres undefined)	0.5	-6.5	61.1*	nt	-183.8	74.1*	70.3*
COc1cc(C#Cc2c(-c3cncn3C)n(C)c3ccc(Br)cc23)cc(OC)c1	-1.3	19.5	75.0*	3.5	11.3	-3.2	nt
CCN(CC)CCCNC(=O)c1ccc2c(Cl)c3c(nc2c1)CCCC3	2.2	-35.9	84.1*	3.2	-38.6	49.4*	30.8
CC1Cc2ccccc2N1CC(=O)NC(=O)NC1CCCCC1 (centres undefined)	1.3	-12.4	2.3	8.5	-40.0	nt	nt
CCOC(=O)c1ccc(N2CCCCC2)c(NS(=O)(=O)c2ccc(C)cc2)c1	14.4	39.4	58.8*	17.0	2.2	46.1*	66.7*
CCN1CCN(Cc2ccc(NC(=O)c3cc(NC(=O)c4cncc(-c5cccs5)c4)cc(OC)c3)cc2C(F)(F)F)CC1	4.2	6.7	97.3*	6.7	9.3	27.8	58.5*
Cc1cc(C(=O)N/N=C/c2ccc([N+](=O)[O-])o2)c(C)o1	3.6	-5.2	12.4	-7.0	12.3	nt	nt
N=C1C(c2nc3ccccc3s2)=C(O)CN1NC(=O)c1c[nH]c2ccccc12	3.4	-10.3	4.0	-8.4	10.9	nt	nt
O=c1c2c3c(sc2nc(NCCO)n1-c1ccccc1)CCCC3	19.2	16.6	38.3	nt	22.8	nt	nt
CCOC(=O)C(C)(C)N(Cc1ccc(Cl)cc1)S(=O)(=O)c1ccc(Cl)c([N+](=O)[O-])c1	nt	-0.4	95.3*	-0.9	3.9	81.2*	50.0*
SMILES	Gli-Sufu block	Jurkat NFkB inh	Mdm2-MdmX inh	Beta cell apopt	697 NFkB inh	Mdm2 MdmX conf	Full FLuc ctr
Cc1cc(NC(=O)CSc2nc(C(C)C)nc3ccccc23)no1	2.9	23.6	39.1	-5.8	-13.5	nt	nt
CCCC1CCc2c(sc(N)c2C(N)=O)C1 (centres undefined)	-3.7	11.5	15.0	-0.1	8.2	nt	nt
Cc1[nH]c2ccccc2c1NC(=O)CN1CCN(c2cccc(C(F)(F)F)c2)CC1	0.5	4.9	11.2	-10.0	1.3	nt	nt
O=C(Nc1cccc(Cl)c1)C1C2CCC3C(CCC21)C3(Cl)Cl (centres undefined)	3.0	4.5	68.6*	5.7	-8.3	12.8	nt
CC(C)(c1ccccc1)c1ccc(OCCCNCCO)cc1	3.8	-2.9	53.9*	nt	-54.1	37.1	nt
Cc1ccc(S(=O)(=O)Nc2ccc3c(c2)C(=O)N([C@H](C)CO)C[C@H](C)[C@@H](CN(C)Cc2ccc(-c4ccccc4)cc2)O3)cc1	8.8	-6.3	77.1*	2.0	-3.3	8.7	nt
O=C(Nc1ccc2c(c1)OCCO2)c1cccc2nc3ccccc3nc12	9.1	2.3	77.6*	46.4	-4.7	57.2*	27.6
O=C1CN(C(=O)c2ccc(F)cc2)c2ccccc2N1	-0.5	3.5	-18.5	nt	3.1	nt	nt
CSC(=S)NCc1cccnc1	34.4	-1.2	79.5*	8.6	23.6	73.0*	38.9*
COC(=O)[C@@]1(Cc2ccc(OC)cc2)[C@@H]2C(=CC(=O)[C@H]2CC(=O)C(=O)N2CCCC2)CN1C(=O)c1ccccc1	4.6	-3.4	69.1*	-16.2	-11.1	22.1	nt
COc1ccc(C(C)=O)cc1COc1ccccc1[N+](=O)[O-]	-9.1	22.2	15.1	9.9	7.5	nt	nt
O=C(c1ccccc1)c1ccc(NCCCn2ccnc2)c([N+](=O)[O-])c1	36.3	-17.2	19.3	1.3	-36.8	nt	nt
COc1ccc(C(=O)N2CCCC(c3ccccc3)=N2)cc1	20.6	14.6	-14.4	-2.6	24.9	nt	nt
Cc1oc(-c2ccccc2Cl)nc1CN1CCCC1c1ccc(F)cc1 (centres undefined)	-19.3	6.0	8.2	-0.3	16.2	nt	nt
Fc1ccc(-[n+]2nc(Nc3ccccc3)sc2-c2c3ccccc3cc3ccccc23)cc1	13.1	9.6	100.3*	66.7	-12.7	90.0*	42.2*
CCOC(=O)C(C)(C)N(Cc1ccc(C)cc1)S(=O)(=O)c1ccc(Cl)c([N+](=O)[O-])c1	-1.9	-4.7	96.0*	-10.7	24.5	65.5*	70.7*
Cn1nc(-c2ccc(Cl)cc2)c2cc(C(=O)N3CCN(c4ccccn4)CC3)sc21	15.6	11.1	55.0*	43.8	-17.2	15.8	nt
Cc1nc2sc(C(=O)Nc3ccccc3)c(N)c2c(C)c1[N+](=O)[O-]	-120.5	-124.4	-52.4	11.3	-139.6	nt	nt
